This is an account of results in PMC5540273 (PLoS ONE, 2017).

Read-outs that look alike come from different tables or passages of the source.

For one assay, the system named is RIPK2. Conditions: concentration: 1 μM, replicates: in singlicate; n = 1.
The subject of another assay is RIPK4. The following applies: concentration: 1 μM, replicates: in singlicate; n = 1.
For a further assay, the system named is RIPK5. Conditions: concentration: 1 μM, replicates: in singlicate; n = 1.
The next assay deals with ROCK1. Conditions: n = 1.
A further assay has as its system ROCK2. The following applies: concentration: 1 μM, replicates: in singlicate; n = 1.
The next assay concerns ROS1. The following applies: concentration: 1 μM, replicates: in singlicate; n = 1.
Assay [1] has as its system RPS6KA4(Kin.Dom.1-N-terminal). Conditions: concentration: 1 μM, replicates: in singlicate; n = 1.
The subject of assay [2] is RPS6KA4(Kin.Dom.2-C-terminal). Conditions: concentration: 1 μM, replicates: in singlicate; n = 1.
Assay [3] deals with RPS6KA5(Kin.Dom.1-N-terminal). Conditions: concentration: 1 μM, replicates: in singlicate; n = 1.
The test system of assay [4] is RPS6KA5(Kin.Dom.2-C-terminal). Conditions: concentration: 1 μM, replicates: in singlicate; n = 1.
[5] abbreviates: concentration: 1 μM, replicates: in singlicate.
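Note: KINOMEscan kinase panel screen.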

On to `O=c1cc(N2CCOCC2)nc2n(Cc3ccc(F)c(Cl)c3)ccn12` [GSK2297099], for which the “%Inh” value was 0% in the assay with RIPK2; 27% in the assay with RIPK4; 0% with RIPK5; 0% in the assay on ROCK1 (setting [5]); 0% with ROCK2; 0% in the assay on ROS1. Besides, the “%Inh” value in assay [1] is reported as 4%; in assay [2], 0%; in assay [3] it was 16%; in [4], 27%.

Consider `COc1cc2ncn(-c3cc(OCc4ccncc4Br)c(C(N)=O)s3)c2cc1OC` [GW854278], for which the “%Inh” value in the assay on RIPK2 is recorded as 26%; in the assay with RIPK4, 0%; with RIPK5, 9%; in the assay on ROCK1 (setting [5]), 11%; in the assay with ROCK2, 0%; in the assay on ROS1 it was 6%. Besides, the “%Inh” value in assay [1] stood at 2%; in [2], 0%; in assay [3] it was 0%; in [4] it was 7%.

Take `Cc1nc(N(C)[C@H]2CN(C(=O)CC#N)CC[C@H]2C)c2cc[nH]c2n1`: the “%Inh” value in the assay on RIPK2 is 0%; with RIPK4, 17%; with RIPK5, 17%; with ROCK1 (setting [5]), 2%; in the assay on ROCK2, 0%; in the assay with ROS1 it was 0%. Moreover, the “%Inh” value is 0% in assay [1], 10% in assay [2], 0% in assay [3] and 9% in assay [4].

`O=C(Nc1n[nH]c2nc(-c3ccccc3)c(Cl)cc12)C1CC1` [SB-734909]: the “%Inh” value in the assay on RIPK2 worked out at 0%; in the assay on RIPK4 it was 10%; with RIPK5, 16%; in the assay with ROCK1 (setting [5]), 24%; with ROCK2, 6%; in the assay with ROS1, 0%. In addition, the “%Inh” value in [1], in [2], in [3] and in assay [4] was 0% each time.

In the case of `O=C(NCc1cccs1)c1cc(C(=O)c2c(Cl)cccc2Cl)c[nH]1` [GW823670], the “%Inh” value was determined as 8% with RIPK2; 0% in the assay with RIPK4; 0% in the assay on RIPK5; 45% with ROCK1 (setting [5]); 0% with ROCK2; 0% in the assay with ROS1. Besides, the “%Inh” value in [1] came to 22%; in assay [2], 0%; in assay [3] it was 0%; in assay [4], 15%.

In the case of `Nc1ncnc2c1ncn2-c1cccc(F)c1` [SKF-97560], the “%Inh” value is listed as 100% in the assay on RIPK2; 29% in the assay on RIPK4; 26% in the assay on RIPK5; 38% in the assay on ROCK1 (setting [5]); 28% with ROCK2; 4% with ROS1. For the same molecule, the “%Inh” value in assay [1] is 0%; in assay [2], 45%; in [3], 0%; in assay [4] it was 3%.

For `COc1cc2nccc(Nc3cccc(Oc4ccccc4)c3)c2cc1OC.Cl` [GW284543], the “%Inh” value in the assay on RIPK2 is 80%; in the assay on RIPK4 it was 0%; in the assay on RIPK5, 0%; in the assay on ROCK1 (setting [5]) it was 20%; in the assay with ROCK2 it was 51%; in the assay with ROS1 it was 31%. Also, the “%Inh” value in assay [1] is 15%; in [2], 0%; in assay [3], 0%; in assay [4] it was 0%.

`O=C(NCCNc1ccnc(Nc2ccc(F)cc2)n1)Nc1ccc2c(c1)OCO2` [GSK1379882]: the “%Inh” value was 0% in the assay on RIPK2; 11% in the assay on RIPK4; 0% in the assay with RIPK5; 0% in the assay with ROCK1 (setting [5]); 0% with ROCK2; 0% in the assay with ROS1. Further, the “%Inh” value in assay [1] is 0%; in assay [2], 0%; in [3], 9%; in [4], 10%.

With `COc1ccc(-n2cnc3c(N)ncnc32)cc1` [SKF-97236], the “%Inh” value in the assay with RIPK2 stood at 15%; in the assay on RIPK4, 9%; in the assay on RIPK5, 10%; in the assay with ROCK1 (setting [5]) it was 5%; in the assay with ROCK2, 20%; in the assay with ROS1, 0%. For the same molecule, the “%Inh” value is on record as 12% in assay [1], 0% in assay [2], 15% in [3] and 0% in assay [4].

With `CCn1c(-c2nonc2N)nc2ccccc21` [SB-693162/GW549034], the “%Inh” value turned out to be 0% with RIPK2; 6% with RIPK4; 53% in the assay with RIPK5; 78% with ROCK1 (1 µM); 76% in the assay with ROCK2; 0% in the assay with ROS1. The “%Inh” value in assay [1] was 0%; in assay [2] it was 40%; in assay [3] it was 0%; in [4], 0%.

On to `Cc1nnc(-c2ccc(C)c(-c3ccc(C(=O)O)cc3)c2)o1` [GW608005], for which the “%Inh” value in the assay with RIPK2 came to 0%; in the assay with RIPK4, 9%; in the assay on RIPK5, 0%; in the assay with ROCK1 (setting [5]), 0%; with ROCK2 it was 0%; in the assay on ROS1, 0%. Besides, the “%Inh” value was 0% in assay [1], 0% in assay [2], 9% in assay [3] and 0% in assay [4].

In the case of `COc1cc(Nc2nccc(N3CCC(NC(=O)C(C)c4ccc(Cl)cc4)C3)n2)cc(OC)c1OC` (stereo not drawn) [GSK1379757], the “%Inh” value in the assay with RIPK2 is recorded as 0%; in the assay with RIPK4, 0%; in the assay on RIPK5 it was 16%; with ROCK1 (setting [5]) it was 0%; in the assay with ROCK2, 0%; with ROS1 it was 31%. In addition, the “%Inh” value in assay [1], in assay [2], in assay [3] and in assay [4] was 0% throughout.

As to `COc1ccc(Nc2nccc(N3CCC(NS(=O)(=O)c4ccc(NC(C)=O)cc4)C3)n2)cc1` (stereo not drawn) [GSK1379729], the “%Inh” value with RIPK2 amounted to 100%; in the assay with RIPK4 it was 0%; in the assay with RIPK5, 0%; in the assay on ROCK1 (setting [5]), 36%; with ROCK2 it was 18%; in the assay with ROS1, 3%. For the same molecule, the “%Inh” value in assay [1] was 0%; in assay [2], 0%; in [3], 27%; in assay [4], 0%.

With `Cl.c1ccc(Cn2cnc3cc(Nc4ncnc5ccccc45)ccc32)cc1` [GW272142], the “%Inh” value was 0% with RIPK2; 12% in the assay with RIPK4; 5% with RIPK5; 4% in the assay on ROCK1 (setting [5]); 2% with ROCK2; 6% with ROS1. Further, the “%Inh” value is listed as 6% in [1], 0% in [2], 0% in [3] and 7% in [4].

Consider `COc1cc2nccc(Nc3ccc(OCc4ccc(NC(C)=O)cc4)cc3)c2cc1OC.Cl` [GW440135], for which the “%Inh” value in the assay on RIPK2 is 61%; with RIPK4, 0%; in the assay with RIPK5 it was 0%; with ROCK1 (setting [5]), 13%; in the assay on ROCK2, 6%; in the assay on ROS1 it was 0%. Further, the “%Inh” value in [1] is 0%; in assay [2], 0%; in assay [3], 0%; in assay [4] it was 12%.

Consider `CN(C)c1cc(-c2ccc3c(N)n[nH]c3c2)nc(N)n1` [GSK2219329], for which the “%Inh” value is listed as 0% with RIPK2; 15% in the assay on RIPK4; 0% in the assay on RIPK5; 0% in the assay with ROCK1 (setting [5]); 0% in the assay on ROCK2; 10% with ROS1. The “%Inh” value was determined as 8% in assay [1], 0% in [2], 18% in [3] and 0% in assay [4].

As to `OCCCNc1nccc(-c2c(-c3cccc(C(F)(F)F)c3)nn3cc(C(F)(F)F)ccc23)n1` [GW630813], the “%Inh” value in the assay on RIPK2 was found to be 14%; in the assay on RIPK4, 0%; with RIPK5, 0%; in the assay with ROCK1 (setting [5]) it was 11%; with ROCK2 it was 24%; in the assay with ROS1 it was 0%. The “%Inh” value was 0% in assay [1], 0% in assay [2], 0% in assay [3] and 16% in assay [4].

Take `COC(=O)c1c(-c2ccccc2)c2cc(C)ccc2c(=O)n1Cc1ccccc1`: the “%Inh” value in the assay on RIPK2, in the assay with RIPK4, in the assay on RIPK5, in the assay with ROCK1 (setting [5]), in the assay on ROCK2 and in the assay with ROS1 was 0% throughout. The “%Inh” value worked out at 0% in assay [1], 0% in [2], 10% in assay [3] and 0% in assay [4].
